Test results: PubChem BioAssay (NCI)
About 83,000 compounds went through this panel and 20% of them were active in at least one assay; those are over-represented in the sample as a whole.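 Growth was measured after 48 h exposure to one concentration of compound in 96-well plates. Values under 10 count as active.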 A number with no mark means an inactive call. Calls of active or inactive are those of the source.

Legend:
Experiment in all cases: NCI-60 one-dose screen, 48 h (100 = growth as untreated, 0 = no growth, -100 = all killed)
Conditions in all cases: 10 µM unless noted
NCI-H23 lung = system: NCI-H23 lung
NCI-H226 lung = system: NCI-H226 lung
NCI-H322M lung = system: NCI-H322M lung
HOP-62 NSCLC = system: HOP-62 NSCLC
NCI-H460 lung = system: NCI-H460 lung
HOP-92 NSCLC = system: HOP-92 NSCLC
NCI-H522 lung = system: NCI-H522 lung
A549/ATCC NSCLC = system: A549/ATCC NSCLC
786-0 renal = system: 786-0 renal
COLO 205 colon = system: COLO 205 colon

Row | SMILES | growth (NCI-H23 lung) | growth (NCI-H226 lung) | growth (NCI-H322M lung) | growth (HOP-62 NSCLC) | growth (NCI-H460 lung) | growth (HOP-92 NSCLC) | growth (NCI-H522 lung) | growth (A549/ATCC NSCLC) | growth (786-0 renal) | growth (COLO 205 colon)
1 | O=C(CSc1nnc2sc(Nc3cccc(Cl)c3)nn12)c1ccc(F)cc1 | 80.3% | 95.9% | 91.5% | 97.7% | 95.8% | 74.5% | 75.6% | 87.1% | 91.4% | 92.6%
2 | COc1ccccc1-n1c(-c2cc(O)ccc2C)cn2c3c(=O)[nH]c(=O)n(C)c3nc12 | 90.6% | 107% | 36% | 68.2% | 91.6% | -1.51% (active) | 44.5% | 66.3% | 52.8% | 84.2%
3 | CCN(CC)CCCNCc1cc(-c2ccccc2)nc2cc(Cl)ccc12 | 68.6% | 140% | 75.5% | 78.1% | 43.3% | -20.9% (active) | 44.2% | 57.4% | -27.6% (active) | 51.2%
4 | O=C(N=Nc1c(O)[nH]c2ccccc12)Nc1ccc(Cl)cc1 | 93% | 95.5% | 75.3% | 98.6% | 91.3% | 80% | 89.8% | 92.5% | 97.8% | 99.5%
5 | CS(=O)(=O)Cc1cnc(C2OCCO2)s1 | 107% | 96.4% | 100% | 113% | 112% | 82.4% | 88.7% | 94.8% | 104% | 116%
6 | COc1cc(C(=O)C(=O)c2cc(OC)c(O)c(OC)c2)cc(OC)c1O | 101% | 91% | 94.4% | 93.2% | 101% | 91.7% | 89.6% | 99.5% | 103% | 105%
7 | CC1(C)CCC(S(=O)(=O)c2ccc3c(c2)/C(=N\O)c2cc(S(=O)(=O)N4CCN(c5ccc(F)cc5O)CC4)ccc2-3)CC1 | -76.8% (active) | -57% (active) | -46.9% (active) | -88.1% (active) | -78% (active) | -50.4% (active) | -82.6% (active) | -92.9% (active) | -89.9% (active) | -88.8% (active)
8 | CCCCCCCCn1ccc2cc(NC(=O)Cn3cc(CN4CCOCC4)nn3)ccc21 | 106% | 92.3% | 96.8% | 113% | 101% | 70.4% | 90.4% | 98.3% | 90.6% | 109%
9 | CN1CCN(CCCOc2ccc3ncnc(Nc4ccc(Oc5cccc(F)c5)c(Cl)c4)c3c2)CC1 | 50.8% | 88.4% | 22.1% | 48.7% | -62.8% (active) | 31.4% | 22% | 21.1% | -3.9% (active) | -37% (active)
10 | COC(=O)/C(CCC=C(C)C)=C1\[C@@H](OC(C)=O)C[C@@]2(C)[C@H]1CC(=O)[C@H]1[C@@]3(C)CCC(N4CCCC4)[C@@H](C)[C@@H]3CC[C@@]12C (stereo not given in full) | 91.5% | 113% | 99.6% | 102% | 101% | 77.2% | 102% | 104% | 93.1% | 106%
11 | N#C/C(=C\c1ccc(Cl)cc1Cl)C(=O)Nc1ncc(Cc2ccc(Cl)c(Cl)c2)s1 | 91.8% | 93.4% | 76.4% | 82.9% | 101% | 70.7% | 79.1% | 89.3% | 93.2% | 112%
12 | O=C(c1ccc(F)c(Cl)c1)N1c2ccccc2Sc2ccccc21 | 78.5% | 77.3% | 102% | 76.6% | 99.5% | 37% | 42.5% | 65.6% | 79.8% | 44.7%
13 | Cc1ccc(O)c(NC(=O)c2ccc(CNc3ccnc(C(F)(F)F)c3)cc2)c1 | 81.1% | 74% | 65.3% | 56% | 18.8% | 92.1% | 67.6% | 53% | 48.8% | 152%
14 | CO[C@H](C(=O)[C@@H](O)[C@@H](C)O)[C@@H]1Cc2cc3cc(O[C@H]4C[C@@H](O[C@H]5C[C@@H](O)[C@H](O)C(C)O5)[C@H](O)C(C)O4)c(C)c(O)c3c(O)c2C(=O)[C@H]1O[C@H]1C[C@@H](O[C@H]2C[C@@H](O[C@H]3C[C@@H](OC)[C@H](O)C(C)O3)[C@@H](O)C(C)O2)C(O)(O)C(C)O1 (stereo not given in full) | 7.35% (active) | -20.8% (active) | 9.68% (active) | -3.61% (active) | 9.9% (active) | 9.37% (active) | -20.2% (active) | 3.64% (active) | 11.2% | -80% (active)
15 | CCOC(=O)C1=C(C)N=C2SC=C(c3ccccc3)N2[C@H]1c1cn[nH]c1-c1ccc(Cl)cc1 | 51.2% | 66.4% | 78.7% | 63% | 43.3% | -1.56% (active) | -56.8% (active) | 56.4% | 49.6% | 57.1%
16 | N=C(N)c1ccc(-c2ccc(-c3ccc(Cl)cc3Cl)s2)cc1F | 18.9% | 93.2% | -43.8% (active) | -0.426% (active) | -72.4% (active) | 43% | -44.2% (active) | -55.8% (active) | -78.8% (active) | -47.2% (active)
17 | C=CC(=O)N1CCN(c2ccc3cccc(NC(=O)c4cnc(C)cn4)c3n2)CC1 | 66.7% | 42.9% | 21.2% | 41.1% | 34.7% | 42.7% | 10.4% | 27.3% | 24.8% | 59.3%
18 | Cc1ccc(-c2nc(C(Cl)Cl)nc3cc(C)nn23)cc1 | -18.4% (active) | 70.2% | -24.9% (active) | 7.49% (active) | -64.8% (active) | 35% | 4.52% (active) | -4.14% (active) | 81.8% | -36.6% (active)
19 | CCOc1ccc(NC(=O)c2cc(OC)c(OC)c(OC)c2)cc1 | 45.8% | 68.1% | 52.2% | 56.2% | 17.1% | 44.1% | 42.3% | 46.6% | 32.3% | 11.8%
20 | Cc1cc(C)c(-c2c(O)c(Br)c(-c3c(C)cc(C)c(Br)c3C)c(O)c2Br)c(C)c1Br | 43.7% | 52.1% | 38.1% | 62% | 1.57% (active) | -3.74% (active) | -70.3% (active) | 18.6% | 24.8% | -67.2% (active)
21 | CCCCCCCCNc1cc2c3c(c1)CCCN3CCC2 | -9.97% (active) | 39.1% | 111% | 27% | 16.9% | -5.51% (active) | -28.4% (active) | 76.4% | 42.7% | 3.21% (active)
